Screens: PubChem, Sanford-Burnham Center for Chemical Genomics
DUSP3 inh: VHR1 (DUSP3) phosphatase inhibition; P51452; recombinant VHR phosphatase, colorimetric substrate read-out; inhibition, % at 20 µM; 50,000 compounds, 0.7% hits; AID 1992; in the data active means inhibition above about 60%
Target sequence (P51452 whole entry, looked up): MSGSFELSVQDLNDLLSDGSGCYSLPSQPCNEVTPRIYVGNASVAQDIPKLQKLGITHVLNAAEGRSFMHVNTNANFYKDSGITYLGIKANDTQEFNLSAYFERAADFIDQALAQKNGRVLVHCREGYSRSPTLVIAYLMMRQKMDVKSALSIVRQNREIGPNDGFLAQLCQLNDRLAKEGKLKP
Hits are given with their value; i = inactive. This excerpt belongs to a sample that is enriched for hits.

SMILES | DUSP3 inh
FC(F)(F)c1ccccc1CN1CCN(Cc2ccco2)CC1 | i
CCc1cc(C)cc(OCCOc2ccc(/C=N/n3cnnc3)cc2)c1 | i
Cc1cc(NS(=O)(=O)c2ccc(NC(=O)c3cc(Cl)cc(Cl)c3)cc2)no1 | i
CN1C(=O)NC(=O)/C(=C/c2ccc(I)o2)C1=O | i
O=C(Nc1ccc(NC(=O)c2ccc(-c3ccc(Cl)cc3Cl)o2)cc1)c1ccccc1 | i
O=[N+]([O-])c1ccccc1OCCOc1ncnc2ccccc12 | i
COC(=O)c1ccc(NC(=O)C2(C)CC3c4ccccc4C2c2ccccc23)cc1 (stereo unspecified) | i
O=C1NC(=S)N(c2ccccc2F)C(=O)/C1=C/c1ccc(Sc2ccccc2)o1 | i
O=C(CC1(c2ccccc2)C(=O)c2ccccc2C1=O)NC1CCCCC1 | i
COC(=O)c1ccc(/C=N/NC(=O)COc2c(Br)cc(Br)cc2Br)cc1 | i
O=C(Nc1ccccc1)c1ccc(-n2cnnn2)cc1 | i
C=CCSC1=C(C#N)C2(CCCCC2)C(C#N)C(=O)N1 (stereo unspecified) | i
N#CC1=C(S)NC(=O)C(C#N)C12CCCCC2 (stereo unspecified) | 81
Cc1cc(=O)oc2cc(OCC(=O)Nc3sc4c(c3C(N)=O)CCC4)ccc12 | 78
N/C(=N\OC(=O)c1ccc(Br)cc1)c1ccc(Cl)cc1 | i
Fc1ccc(/C=N/N2CCOCC2)cc1 | i
O=C(Nc1cccc(C(=O)c2ccccc2)c1)c1ccc(Cl)cc1 | i
C=CCN1C(=O)/C(=C\c2cccn2-c2ccc([N+](=O)[O-])cc2)C(=O)NC1=S | 80
COc1ccc(C(=O)Nc2cc(C)cc(C)c2)c(OC)c1 | i
CC(=O)c1cccc(NC(=O)c2ccc(-c3ccc(Cl)cc3Cl)o2)c1 | 109
Cc1cc(Cl)ccc1OC(C)C(=O)Nc1cc(Cl)ccc1Cl (stereo unspecified) | i
Cc1cccc(OC(=O)COc2ccc(Cl)cc2Cl)c1 | i
CC(=O)Nc1cccc(NS(=O)(=O)c2ccc([N+](=O)[O-])cc2)c1 | i
CCCC1=NN2C(=N)/C(=C/c3ccccc3C)C(=O)N=C2S1 | i
C(=N\n1cnnc1)/c1ccc(OCCOc2ccc(C3CCCCC3)cc2)cc1 | 106
SMILES | DUSP3 inh
O=C(CC1S/C(=N\N=C\c2ccccc2)NC1=O)Nc1ccccc1F (stereo unspecified) | i
CN(C)c1ccc(C2Nc3ccc(C(=O)c4ccccc4)cc3NC3=C2C(=O)CCC3)cc1 (stereo unspecified) | i
CC(C)NC(=O)C1C(c2ccccc2)=C1c1ccccc1 | 120
Clc1cccc(OCCCCN2CCOCC2)c1Cl | i
O=C(Cn1cc(/C=C2\SC(=O)NC2=O)c2ccccc21)Nc1ccccc1 | i
O=C1NC(=S)N(c2ccc(F)cc2)C(=O)/C1=C/c1cc(Cl)c(O)c(Cl)c1 | 78
COc1ccccc1NC1=C(Cl)C(=O)N(c2ccc(C)cc2C)C1=O | i
Cc1sc(NC(=O)C2CC3CCC2C3)c(C(N)=O)c1C (stereo unspecified) | i
Cc1ccc(NC(=O)c2cccc(N3C(=O)C4C5c6ccccc6C(c6ccccc65)C4C3=O)c2)cc1Cl (stereo unspecified) | i
COc1ccc(NC(=O)c2c(C)c(-c3ccc(Cl)cc3)nc3ccccc23)c(OC)c1 | i
C#CCn1cc(/C=C2\C(=O)NC(=O)N(c3ccc(Cl)cc3)C2=O)c2ccccc21 | 82
Cc1ccc(-c2nc(-c3ccncc3)no2)cc1[N+](=O)[O-] | i
CCOc1cccc(C2CC(=O)Nc3c2cc(Br)c2ccccc32)c1 (stereo unspecified) | i
Cc1ccc(C(C)C)c(OCCOc2ccc(/C=N/n3cnnc3)cc2)c1 | i
CCN1C(=O)/C(=C\c2cn(Cc3ccccc3Cl)c3ccccc23)SC1=S | i
O=C1NC(=S)N/C1=C\c1ccc(-c2cc([N+](=O)[O-])ccc2Br)o1 | i
COc1ccc(N2C(=O)NC(=O)/C(=C/c3cccc(OC)c3O)C2=O)cc1 | i
CCOc1cc(/C=N/n2cnnc2)ccc1OCCOc1cccc(C)c1 | i
O=C1NC(=S)N(c2ccccc2)C(=O)/C1=C/c1cc(Br)c(O)c(Br)c1 | i
CCN(CC)C(=O)c1sc(NC(=O)COc2ccc3ccccc3c2)c(C(=O)OC(C)C)c1C | i
COc1ccc(-c2c(C#N)c(N)n3c(nc4ccccc43)c2C#N)cc1OC | 69
COc1ccc(-c2csc(Nc3ccccc3)n2)cc1 | i
N#Cc1c(-c2cccc(Br)c2)c(C#N)c2nc3ccccc3n2c1N | i
Cc1ccc(S(=O)(=O)N2CCN(C(=O)c3cccnc3)CC2)cc1 | i
Cc1cc(C)c(NC(=O)C2C3C4CCC(C4)C23)c(C)c1 (stereo unspecified) | 114
SMILES | DUSP3 inh
O=C(Nc1ccccc1C(F)(F)F)c1ccc(-c2cc(Cl)ccc2Cl)o1 | 112
CC(C)C1=NN2C(=N)/C(=C/c3ccc(-c4cccc([N+](=O)[O-])c4)o3)C(=O)N=C2S1 | i
CCc1sc(-c2c(C#N)c(N)nc3c2CCCCC3)cc1Br | i
COc1ccccc1C1Nc2ccc(C(=O)c3ccccc3)cc2NC2=C1C(=O)CCC2 (stereo unspecified) | i
COc1cc(C=Nc2ccc(Nc3ccccc3)cc2)ccc1OCc1ccccc1 | i
COc1ccccc1CN1CCN(C(=O)c2ccc(-c3ccccc3)cc2)CC1 | i
COc1ccccc1/C=C1\SC(=S)N(NC(=O)c2ccccc2)C1=O | i
COc1ccc(C2/C(=C(\O)c3ccccc3)C(=O)C(=O)N2CCN(C)C)cc1OC (stereo unspecified) | i
CC(C)C1=NN2C(=N)/C(=C/c3cc(Cl)ccc3OCc3ccccc3)C(=O)N=C2S1 | i
O=C(NCC1CCCO1)c1cc2nc(-c3ccco3)cc(C(F)(F)F)n2n1 (stereo unspecified) | i
CN1C(=O)NC(=O)/C(=C\c2cc(Cl)c(O)c(Cl)c2)C1=O | i
O=C1NC(=O)/C(=C\c2ccc(-c3cccc([N+](=O)[O-])c3)o2)S1 | i
CCOc1cc(C=O)ccc1OCc1ccc(Cl)c(Cl)c1 | i
O=C(O/C(=C/c1nccn1Cc1ccccc1Cl)c1ccc(F)cc1)c1ccc(F)cc1 | 110
CC1=C(C(=O)OC2CCCCC2)C(c2cccc(Cl)c2)C2=C(CC(C)(C)CC2=O)N1 (stereo unspecified) | i
O=C(O)CCN1C(=O)/C(=C/c2ccc(-c3ccc([N+](=O)[O-])cc3)o2)SC1=S | i
CCCn1c(/C=C(/OC(=O)c2ccccc2)c2ccccc2)nc2ccccc21 | i
O=C1NC(=S)/C(=C\c2ccc(-c3ccc([N+](=O)[O-])cc3)o2)S1 | 100
COc1cc(/C=N/O)ccc1OCc1ccc(Cl)cc1 | 105
COC(=O)c1ccc(/C=C2\C=C(c3ccc(Cl)cc3)OC2=O)cc1 | i
COc1ccc(N2C(=O)NC(=O)/C(=C/c3cn(CCOc4ccccc4OC)c4ccccc34)C2=O)cc1 | i
Cc1csc(-c2coc3cc(OCC(=O)O)cc(C)c3c2=O)n1 | i
CCOc1cc(/C=N\N2CCN(c3ccccc3)CC2)ccc1O | i
Cc1ccc(OCC(=O)Nc2sc3c(c2C(N)=O)CCC3)c(C)c1 | i
O=C(Nc1ccc(Br)cc1)C1C(c2ccccc2)=C1c1ccccc1 | i
CC1(C)OC(=O)C(=Cc2ccc(I)o2)C(=O)O1 | 87
O=C1NC(=S)NC(=O)C1=Cc1ccc(-c2ccc([N+](=O)[O-])cc2Br)o1 | 64
O=C(Nc1ccc(Cl)cc1)C1C2C3CCC(C3)C12 (stereo unspecified) | 118
